Experiment [1] in a line: NCI Yeast Anticancer Drug Screen. Data for the rad50 strain (AID 155).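 Further: 0% = growth of vehicle-only cultures of the same strain.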 The settings on record: S. cerevisiae rad50 strain growth inhibition, stronger effect = higher value. A digest of the protocol: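 Compounds were tested on a yeast strain with an engineered DNA damage repair alteration; the reported value is growth inhibition normalised to vehicle treatment.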
Experiment [2] can be described thus: NCI Yeast Anticancer Drug Screen. Data for the mec2-1 strain (AID 157). The settings on record: S. cerevisiae mec2-1 strain, stronger effect = higher value. A digest of the protocol: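 Growth inhibition is read against vehicle-treated controls after compound exposure of the mec2-1 yeast strain, which is defective in DNA damage repair or cell cycle control.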
Experiment [3] can be described thus: NCI Yeast Anticancer Drug Screen. Data for the sgs1 mgt1 strain (AID 161).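 Further: 0% = growth of cultures given vehicle only.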 The settings on record: S. cerevisiae sgs1 mgt1 strain, stronger effect = higher value. A digest of the protocol:
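Yeast cells carrying a defined DNA-repair defect were exposed to test compounds. Growth inhibition was measured relative to vehicle-treated controls.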

Experiment [4] in a line: NCI Yeast Anticancer Drug Screen. Data for the cln2 rad14 strain (AID 165).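 Further: 0% = growth equal to vehicle treated cultures.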 Particulars: S. cerevisiae cln2 rad14 strain, stronger effect = higher value. A digest of the protocol: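 Growth inhibition, relative to vehicle-treated controls, is the read-out. The test organism is a yeast strain with defined genetic alterations, cln2 rad14.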
Experiment [5] in a line: NCI Yeast Anticancer Drug Screen. Data for the bub3 strain (AID 167). The settings on record: S. cerevisiae bub3 mutant strain, stronger effect = higher value. A digest of the protocol:
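Growth of a checkpoint-deficient yeast mutant is measured after compound exposure. Values represent inhibition relative to vehicle.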

A short description of experiment [6]: NCI Yeast Anticancer Drug Screen. Data for the mlh1 rad18 strain (AID 175). Particulars: S. cerevisiae mlh1 rad18 strain growth inhibition, stronger effect = higher value. The procedure, abridged:
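Cells of a genetically altered yeast strain, deficient in DNA damage repair, were treated with compound. Their growth was then compared with that of vehicle-treated cultures to give inhibition.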

Setting [7] is: at 5.0 µM (retest, dose inferred, filed as 0.5).
Where [8] appears, read: at 50.0 µM (retest, dose inferred, filed as 5.0).

Among the data in PubChem BioAssay (NCI) are growth inhibition values, retold here.

About 79,000 compounds went through this panel and 15% of them were active in at least one assay; those are over-represented in the sample as a whole. Unmarked numbers belong to inactive results. Active and inactive are the calls of the source. No stated cut-off is given here; in the data, active means growth inhibition above about 70%; inactive means the rest.

In the case of `O=[N+]([O-])c1ccc2c(Nc3ccccc3-c3ccccc3Nc3c4ccccc4nc4cc([N+](=O)[O-])ccc34)c3ccccc3nc2c1`, the growth inhibition in experiment [1] (setting [7]) was 29%; in experiment [1] (setting [8]), 96% (active); in experiment [1] (at 50.0 µM), 90.9% (active); in experiment [2] (setting [7]), 22%; in experiment [2] (setting [8]) it was 98% (active); in experiment [2] (at 50.0 µM), 90% (active). Further, the growth inhibition in experiment [3] (setting [7]) was 18%; in experiment [3] (setting [8]) it was 98% (active); in experiment [3] (at 50.0 µM), 91% (active); in experiment [4] (setting [7]), 30%; in experiment [4] (setting [8]), 98% (active); in experiment [4] (at 50.0 µM) it was 90.8% (active). The growth inhibition in experiment [5] (setting [7]) was 27%; in experiment [5] (setting [8]), 98% (active); in experiment [5] (at 50.0 µM) it was 87.4% (active); in experiment [6] (setting [7]), 38%; in experiment [6] (setting [8]), 96% (active); in experiment [6] (at 50.0 µM), 88.9% (active).
Take `Cc1ccc(Nc2nc(C)c(C(/C=C/c3ccc4c(c3)OCO4)=N/Nc3ccc([N+](=O)[O-])cc3[N+](=O)[O-])s2)c([N+](=O)[O-])c1`: the growth inhibition in experiment [1] (setting [7]) is 43%; in experiment [1] (setting [8]), 43%; in experiment [1] (at 50.0 µM), 53.5%; in experiment [2] (setting [7]), 36%; in experiment [2] (setting [8]), 36%; in experiment [2] (at 50.0 µM), 69%. The growth inhibition is 37% in experiment [3] (setting [7]); 37% in experiment [3] (setting [8]); 89.5% (active) in experiment [3] (at 50.0 µM); 23% in experiment [4] (setting [7]); 23% in experiment [4] (setting [8]); 68.2% in experiment [4] (at 50.0 µM). Further, the growth inhibition in experiment [5] (setting [7]) is 33%; in experiment [5] (setting [8]), 33%; in experiment [5] (at 50.0 µM), 67.7%; in experiment [6] (setting [7]) it was 37%; in experiment [6] (setting [8]), 37%; in experiment [6] (at 50.0 µM), 81.7% (active).
Take `CSc1ccc(/C=C2\CN(C)C/C(=C\c3ccc(SC)cc3)C2=O)cc1`: the growth inhibition in experiment [1] (setting [7]) was 43%; in experiment [1] (setting [8]), 52%; in experiment [1] (at 50.0 µM), 73.5% (active); in experiment [2] (setting [7]), -7%; in experiment [2] (setting [8]), 32%; in experiment [2] (at 50.0 µM), 70% (active). Besides, the growth inhibition in experiment [3] (setting [7]) is 36%; in experiment [3] (setting [8]), 61%; in experiment [3] (at 50.0 µM) it was 91.6% (active); in experiment [4] (setting [7]) it was 34%; in experiment [4] (setting [8]), 33%; in experiment [4] (at 50.0 µM) it was 68.4%. Also, the growth inhibition in experiment [5] (setting [7]) is 25%; in experiment [5] (setting [8]), 45%; in experiment [5] (at 50.0 µM), 44%; in experiment [6] (setting [7]) it was 29%; in experiment [6] (setting [8]) it was 15%; in experiment [6] (at 50.0 µM), 82.8% (active).
As to `Nc1nc(N)c2nc(Sc3ccc(F)cc3)c(N)nc2n1`, the growth inhibition is -2% in experiment [1] (setting [7]); 37% in experiment [1] (setting [8]); 42.7% in experiment [1] (at 50.0 µM); -1% in experiment [2] (setting [7]); -4% in experiment [2] (setting [8]); 39.2% in experiment [2] (at 50.0 µM). For the same molecule, the growth inhibition in experiment [3] (setting [7]) was -1%; in experiment [3] (setting [8]), 40%; in experiment [3] (at 50.0 µM), 51.6%; in experiment [4] (setting [7]), 2%; in experiment [4] (setting [8]), 24%; in experiment [4] (at 50.0 µM) it was 10.3%. In addition, the growth inhibition in experiment [5] (setting [7]) is -1%; in experiment [5] (setting [8]), 26%; in experiment [5] (at 50.0 µM) it was 40.9%; in experiment [6] (setting [7]), 0%; in experiment [6] (setting [8]), 58%; in experiment [6] (at 50.0 µM), 75.1% (active).
`OC(CBr)c1c(Br)ccc2ccccc12` (stereo not given): the growth inhibition in experiment [1] (setting [7]) was 3%; in experiment [1] (setting [8]) it was 65%; in experiment [1] (at 50.0 µM), 53.6%; in experiment [2] (setting [7]), -6%; in experiment [2] (setting [8]), 82% (active); in experiment [2] (at 50.0 µM) it was 5.75%. For the same molecule, the growth inhibition was 3% in experiment [3] (setting [7]); 77% (active) in experiment [3] (setting [8]); 48% in experiment [3] (at 50.0 µM); -3% in experiment [4] (setting [7]); 65% in experiment [4] (setting [8]); 32.9% in experiment [4] (at 50.0 µM). The growth inhibition was -1% in experiment [5] (setting [7]); 77% (active) in experiment [5] (setting [8]); 20.4% in experiment [5] (at 50.0 µM); 20% in experiment [6] (setting [7]); 90% (active) in experiment [6] (setting [8]); 74.7% (active) in experiment [6] (at 50.0 µM).
